Assay results: PubChem BioAssay (NCI)
Compounds without any hit were thinned out: in the full panel of roughly 83,000, 20% have a hit.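 Testing used 96-well plates and a 48-hour single-concentration exposure. Example: -40 means 40% of the starting cells died.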 Unmarked numbers belong to inactive results. The source made the active and inactive calls. How the source made its calls: active means growth percent below 10; inactive means the rest.

Columns and labels:
Assay in all cases: NCI-60 one-dose screen, 48 h (100 = growth as untreated, 0 = no growth, -100 = all killed)
Settings in all cases: 10 µM unless noted
[1] = test system: SR leukemia
[2] = test system: RPMI-8226 leukemia
[3] = test system: OVCAR-8 ovarian
[4] = test system: OVCAR-5 ovarian
[5] = test system: OVCAR-4 ovarian
[6] = test system: SK-OV-3 ovarian
[7] = test system: IGROV1 ovarian
[8] = test system: OVCAR-3 ovarian
[9] = test system: HS 578T breast
[10] = test system: NCI/ADR-RES ovarian
[11] = test system: T-47D breast
[12] = test system: BT-549 breast
[13] = test system: MDA-MB-435 melanoma
[14] = test system: SW-620 colon
[15] = test system: MCF7 breast
[16] = test system: HCT-116 colon
[17] = test system: HCC-2998 colon
[18] = test system: KM12 colon

SMILES | growth [1] | growth [2] | growth [3] | growth [4] | growth [5] | growth [6] | growth [7] | growth [8] | growth [9] | growth [10] | growth [11] | growth [12] | growth [13] | growth [14] | growth [15] | growth [16] | growth [17] | growth [18]
O=C(O)CCCN1C(=O)/C(=C/c2cn(-c3ccccc3)nc2-c2ccc([N+](=O)[O-])cc2)SC1=S | 33.3% | 46.8% | 44.4% | 94.3% | 64% | 59.1% | 58.3% | 61.6% | 63.6% | 43.5% | 61.6% | 55.1% | 48.6% | 65.7% | 52.3% | 36.9% | 64.6% | 
C=C1C(=O)O[C@H]2[C@H]1CC/C(COC(=O)C(=O)c1cn(C)c3ccc(Cl)cc13)=C\CC[C@@]1(C)O[C@@H]21 | 2.71% (active) | -33.7% (active) | -23.9% (active) | -47.6% (active) | -61.2% (active) | -35.4% (active) | -72.1% (active) | -86.3% (active) | -16.9% (active) | -3.58% (active) | -55.6% (active) | -74.5% (active) | -81.3% (active) | -69.1% (active) | -54.3% (active) | -96.4% (active) | -80.3% (active) | 
O=C(Nc1nc2ccc(C(=O)N3CCN(/C=C/c4ccccc4)CC3)cc2s1)c1ccc(NCCc2ccccc2)c([N+](=O)[O-])c1 | -13.7% (active) | 18.5% | 68.4% | 83.6% | 42.9% | 62.9% | 64.3% | 59.3% | 69% | 70.2% | 43.2% | 71.9% | 55.8% | 4.25% (active) | 16% | 11.2% | 76.9% | 53.5%
COC(=O)[C@@H](CCCCNC(=O)[C@]12CCC(C)(C)C[C@@H]1C1=CC[C@@H]3[C@@]4(C)C/C(=C/c5ccco5)C(=O)C(C)(C)[C@@H]4CC[C@@]3(C)[C@]1(C)CC2)NC(=O)[C@]12CCC(C)(C)C[C@@H]1C1=CC[C@@H]3[C@@]4(C)C/C(=C/c5ccco5)C(=O)C(C)(C)[C@@H]4CC[C@@]3(C)[C@]1(C)CC2 | 87.9% | 100% | 104% | 108% | 127% | 106% | 107% | 115% | 104% | 112% | 94.7% | 106% | 93.9% | 112% | 104% | 100% | 103% | 103%
COc1cccc(/C=C2\COc3ccc(O)c(O)c3C2=O)c1 | 12.6% | -7.52% (active) | 10.7% | -2.7% (active) | 26.9% | 86.2% | -31.1% (active) | -28.3% (active) | 20.4% | 2.6% (active) | -0.573% (active) | 15.6% | -3.44% (active) | 1.94% (active) | 17.6% | -7.55% (active) | 19.8% | -13.7% (active)
Cc1ccc(-c2nc(N3CCCNCC3)c3oc(-c4ccc(C)cc4)nc3n2)cc1 | -44.5% (active) | -51% (active) | -58.6% (active) | 78.5% | 2.2% (active) | 98.1% | 12.2% | -67.7% (active) | 110% | 16.3% | -46% (active) | 90.2% | 70.8% | -49.7% (active) | -64.8% (active) | 27.5% | 40.9% | 11.3%
C=C1C(=O)O[C@H]2[C@H]1CC/C(COC(=O)NCc1ccc(Cn3c(=O)sn(CCCCC)c3=O)cc1)=C\CC[C@@]1(C)O[C@@H]21 | 3.58% (active) | -22.8% (active) | 58% | 72.5% | 29.5% | 93.6% | 24.1% | -56.1% (active) | 71% | 99.8% | 0.543% (active) | 42.5% | 25.7% | -61.1% (active) | 6.29% (active) | -12.3% (active) | 94.6% | 95.9%
Cc1[nH]c(C(=O)Nc2ccc(C(=O)N3CCN(c4cc5c(cc4F)c(=O)c(C(=O)O)cn5C4CC4)CC3)cc2OC(C)C)c(Cl)c1Cl | 45.9% | 34.2% | 78.2% | 95.1% | 94.5% | 110% | 49.5% | 85.8% | 87.2% | 78.4% | 84% | 75.7% | 88.5% | 96.3% | 88.8% | 38.1% | 96.4% | 80.4%
CN(/C(N)=N/N=C/c1c2ccccc2cc2ccccc12)C1CCCCC1 | 0.552% (active) | 2.66% (active) | 56.3% | 78.8% | 27.6% | 66% | 40.3% | 58.8% | 66.6% | 45% | 30.8% | 67.7% | 57.5% | 58.6% | 32.8% | 15.9% | -69.9% (active) | 59.6%
O=C(Nc1cccc(-c2ccc(N3CCOCC3)nn2)c1)Nc1cccc(C(F)(F)F)c1 | 60.4% | 31.4% | 35.4% | 125% | 73.3% | 104% | 97.1% | 74.3% | 91.6% | 72.2% | 8.63% (active) | 40.9% | 69.7% | 110% | 55.3% | 68.2% | 109% | 55.5%
CCOC(=O)c1cc2c(n1C)-c1nc(NC(C)=O)sc1CCC2 | 72.6% | 79% | 71.2% | 117% | 80.4% | 76.1% | 69.2% | 85.7% | 60.5% | 85.1% | 51.8% | 71.8% | 98.5% | 93.3% | 61.6% | 75.4% | 113% | 87.7%
Oc1c(I)cc(I)cc1CNCCN(Cc1ccccn1)Cc1ccccn1 | -9.62% (active) | -12.3% (active) | -19.7% (active) | -24.3% (active) | -48.5% (active) | -74.7% (active) | -66.3% (active) | -59.7% (active) | -11.3% (active) | -18.4% (active) | -36% (active) | -33.6% (active) | -66.6% (active) | -42.5% (active) | -6.6% (active) | -45.1% (active) | -86.8% (active) | -38.9% (active)
C[PH+](c1nc2ccccc2nc1[PH+](C)C(C)(C)C)C(C)(C)C.C[PH+](c1nc2ccccc2nc1[PH+](C)C(C)(C)C)C(C)(C)C.[Au+].[Cl-] (centres undefined) | 6.59% (active) | -18.1% (active) | -54.3% (active) | -100% (active) | -100% (active) | -100% (active) | -87.9% (active) | -100% (active) | -38.6% (active) | -79.5% (active) | -79.9% (active) | -74.4% (active) | -79.3% (active) | -100% (active) | -84.3% (active) | -100% (active) | -100% (active) | -99.3% (active)
Nc1ncnc2c1C(c1ccccc1)c1ccc3ccccc3c1O2 (centres undefined) | 55.1% | 80.8% | 79.6% | 99% | 86.5% | 64.7% | 77.8% | 93.9% | 93.7% | 80.9% | 55.7% | 73.3% | 79.3% | 94.9% | 67.4% | 85.3% | 102% | 88.3%
C=CCN=c1sc2c(n1NC(=O)c1cc3ccc1CCc1ccc(cc1)CC3)C(=O)c1ccccc1C2=O | -8.54% (active) | -27.7% (active) | 5.6% (active) | -65.7% (active) | -96.3% (active) | 55.7% | -20.5% (active) | -26.4% (active) | -9.43% (active) | -12.8% (active) | -3.21% (active) | -99.1% (active) | -93.5% (active) | -59.7% (active) | -62.8% (active) | -32.4% (active) | -33.5% (active) | 6.04% (active)
Cc1csc(Nc2nc(-c3ccccn3)nc(C(Cl)(Cl)Cl)n2)n1 | 53.2% | 91.5% | 77.7% | 108% | 83.6% | 97.8% | 82.1% | 97.4% | 115% | 66.8% | 78.8% | 110% | 82.3% | 86.3% | 84.2% | 75% | 107% | 82.8%
CCCCNC(=O)CC1=C(C)/C(=C/c2[nH]c(-c3ccc[nH]3)cc2OC)N=C1C | -16.8% (active) | 39.2% | 20.5% | 50.2% | 39.7% | 51.7% | 49.2% | 24.4% | 43.1% | 30.1% | 32.6% | 41.7% | 20.2% | 12.5% | 22.3% | 3.1% (active) | 33.8% | 13.4%
